13 compounds from PubChem BioAssay (NCI) can be followed below.

Some test systems named below: SR leukemia; RPMI-8226 leukemia; OVCAR-8 ovarian; OVCAR-5 ovarian; OVCAR-4 ovarian; SK-OV-3 ovarian; IGROV1 ovarian; OVCAR-3 ovarian; HS 578T breast; NCI/ADR-RES ovarian.
Holding throughout (test): NCI-60 one-dose screen, 48 h (100 = growth as untreated, 0 = no growth, -100 = all killed)
Holding throughout (settings): 10 µM unless noted

Molecules are shown by their SMILES. The panel holds about 83,000 compounds, 20% with a hit somewhere; the sample as a whole holds those more often.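 In brief: 96-well plates, 48 h treatment, single concentration, percent growth endpoint.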 Values without a mark were called inactive. Calls of active or inactive are those of the source. How the source made its calls: active means growth percent below 10; inactive means the rest.

For the compound `O=C(O)/C=C/C(=O)Nc1cccc(Cn2nnc3cc(Cl)c(Cl)cc32)c1`, the growth in the assay with SR leukemia is 93.8%; in the assay on RPMI-8226 leukemia, 104%; in the assay with OVCAR-8 ovarian it was 99.6%; in the assay on OVCAR-5 ovarian, 100%; with OVCAR-4 ovarian, 108%; in the assay on SK-OV-3 ovarian, 90.1%. The growth in the assay with IGROV1 ovarian was 94.1%; with OVCAR-3 ovarian, 101%; with HS 578T breast, 88%; in the assay on NCI/ADR-RES ovarian it was 106%.

On to `O=C(Cn1nnc2ccccc21)N/N=C/c1c[nH]c2ccccc12`, for which the growth in the assay on SR leukemia was 18.3%; in the assay with RPMI-8226 leukemia, 45%; in the assay with OVCAR-8 ovarian, 44.8%; in the assay with OVCAR-5 ovarian, 71.9%; in the assay on OVCAR-4 ovarian it was 82%; with SK-OV-3 ovarian, 65.7%. Also, the growth was 54.1% in the assay on IGROV1 ovarian, 22.4% with OVCAR-3 ovarian, 57.5% in the assay with HS 578T breast and 47.6% in the assay on NCI/ADR-RES ovarian.

In the case of `N=c1c(S(=O)(=O)c2ccccc2)cc2c(=O)n3ccccc3nc2n1CC1CCCO1` (stereo not given), the growth is 106% with SR leukemia; 109% with RPMI-8226 leukemia; 116% with OVCAR-8 ovarian; 89.8% in the assay on OVCAR-5 ovarian; 99.9% with OVCAR-4 ovarian; 99.3% in the assay with SK-OV-3 ovarian. The growth in the assay on IGROV1 ovarian was 102%; in the assay with OVCAR-3 ovarian, 108%; in the assay on HS 578T breast, 104%; in the assay on NCI/ADR-RES ovarian, 98.7%.

With `O=C(NNc1cnccn1)c1nc2cc(F)ccc2n2cccc12`, the growth in the assay on SR leukemia is 3.73% (active); with RPMI-8226 leukemia, 12%; with OVCAR-8 ovarian, 15.7%; in the assay on OVCAR-5 ovarian it was 31.2%; in the assay with OVCAR-4 ovarian, -9.11% (active); in the assay on SK-OV-3 ovarian, 18.4%. The growth was 9.25% (active) with IGROV1 ovarian, 3.83% (active) with OVCAR-3 ovarian, 60.6% in the assay on HS 578T breast and 0.226% (active) in the assay on NCI/ADR-RES ovarian.

Turning to `N#CC1CCc2c(c(-c3ccc4nc(N)sc4c3)nc3ccc4[nH]ncc4c23)C1` (stereo not given), the growth with SR leukemia was 9.04% (active); in the assay with RPMI-8226 leukemia it was 43.4%; with OVCAR-8 ovarian, 46.4%; in the assay with OVCAR-5 ovarian, 65.5%; with OVCAR-4 ovarian, 64.9%; with SK-OV-3 ovarian, 33.7%. The growth was 53.2% with IGROV1 ovarian, 69.7% in the assay on OVCAR-3 ovarian, 30.9% with HS 578T breast and 63.7% with NCI/ADR-RES ovarian.

As to `Cc1c(CN)cc(-c2ccc(Cl)cc2)n1-c1ccccc1`, the growth in the assay with SR leukemia is 77.5%; in the assay on RPMI-8226 leukemia it was 66.7%; in the assay on OVCAR-8 ovarian, 74.8%; in the assay with OVCAR-5 ovarian, 80.9%; in the assay on OVCAR-4 ovarian, 40.3%; with SK-OV-3 ovarian, 85.4%. The growth in the assay on IGROV1 ovarian was 48.1%; in the assay on OVCAR-3 ovarian, 106%; in the assay with HS 578T breast it was 87.9%; with NCI/ADR-RES ovarian it was 88.1%.

For `COc1ccc(/C=C/C(=O)c2cc3c(N)c(C(=O)Nc4cccc(Cl)c4C)sc3nc2C)cc1`, the growth with SR leukemia is 16.2%; with RPMI-8226 leukemia, -11.8% (active); in the assay with OVCAR-8 ovarian it was -8.6% (active); with OVCAR-5 ovarian it was 27.6%; with OVCAR-4 ovarian, 37%; in the assay with SK-OV-3 ovarian, 23.8%. The growth in the assay with IGROV1 ovarian was 21.9%; in the assay on OVCAR-3 ovarian, 8.05% (active); in the assay on HS 578T breast, 6.35% (active); in the assay with NCI/ADR-RES ovarian it was -25.5% (active).

In the case of `COc1ccc(C2=CC(c3cc(OC)c(OC)c(OC)c3)n3ncnc3N2)cc1` (stereo not given), the growth was 10.3% with SR leukemia; 24.4% in the assay on RPMI-8226 leukemia; 5.91% (active) with OVCAR-8 ovarian; 35% in the assay with OVCAR-5 ovarian; 41.4% in the assay with OVCAR-4 ovarian; -7.15% (active) in the assay with SK-OV-3 ovarian. Moreover, the growth in the assay on IGROV1 ovarian is 22.2%; with OVCAR-3 ovarian, -41.4% (active); with HS 578T breast, 27%; with NCI/ADR-RES ovarian, 12.8%.

Regarding `CC1(C)CC(=O)c2c(nn(-c3ccc(Br)cc3)c2-c2cn(-c3ccccc3)nc2-c2cccnc2)C1`, the growth in the assay with SR leukemia was 112%; in the assay with RPMI-8226 leukemia, 72.5%; with OVCAR-8 ovarian, 97.6%; in the assay with OVCAR-5 ovarian, 106%; in the assay on OVCAR-4 ovarian it was 84.5%; with SK-OV-3 ovarian, 82.5%. Also, the growth with IGROV1 ovarian was 93.9%; in the assay on OVCAR-3 ovarian, 99.7%; with HS 578T breast, 98.1%; in the assay with NCI/ADR-RES ovarian, 94%.

For the compound `C=C1C(=O)O[C@H]2[C@H]1CC/C(COC(=O)c1cc3cc(Cl)ccc3[nH]1)=C\CC[C@@]1(C)O[C@@H]21`, the growth in the assay on SR leukemia was -25.6% (active); in the assay on RPMI-8226 leukemia, -29.9% (active); with OVCAR-8 ovarian, -72.9% (active); in the assay on OVCAR-5 ovarian, -69.9% (active); in the assay on OVCAR-4 ovarian it was -81.9% (active); with SK-OV-3 ovarian, 27.6%. The growth was -82.7% (active) in the assay on IGROV1 ovarian, -91.3% (active) in the assay on OVCAR-3 ovarian, -22% (active) in the assay on HS 578T breast and -35.3% (active) in the assay with NCI/ADR-RES ovarian.

`CO[C@H]1CC(=O)n2c3ccccc3c3c4c(c5c6ccccc6n1c5c32)C(=O)NC4=O`: the growth with SR leukemia is 20.8%; in the assay with RPMI-8226 leukemia, 88%; with OVCAR-8 ovarian, 37.1%; in the assay with OVCAR-5 ovarian, 120%; with OVCAR-4 ovarian, 24.6%; in the assay with SK-OV-3 ovarian, 68.1%. Further, the growth was 37.3% with IGROV1 ovarian, 56.1% with OVCAR-3 ovarian, 27.6% in the assay with HS 578T breast and 36.2% in the assay with NCI/ADR-RES ovarian.

Regarding `CCOc1cccc(/C=N/NC(=O)c2cccc(Nc3ccnc(C(F)(F)F)c3)c2)c1O`, the growth was 41.4% in the assay with SR leukemia; 27.3% in the assay with RPMI-8226 leukemia; 24.4% in the assay with OVCAR-8 ovarian; 40.9% in the assay with OVCAR-5 ovarian; 39.1% with OVCAR-4 ovarian; 30.2% with SK-OV-3 ovarian. The growth is 24.2% in the assay on IGROV1 ovarian, 43.2% with OVCAR-3 ovarian, 43.7% with HS 578T breast and 37.6% in the assay on NCI/ADR-RES ovarian.

As to `O=C(NC(Cc1nnc2n(Cc3ccccc3)c(=O)c3c4c(sc3n12)CCCC4)c1ccccc1)c1ccccc1` (stereo not given), the growth in the assay on SR leukemia is 104%; with RPMI-8226 leukemia, 123%; in the assay with OVCAR-8 ovarian, 77.1%; with OVCAR-5 ovarian, 86.7%; with OVCAR-4 ovarian, 103%; in the assay with SK-OV-3 ovarian it was 110%. Also, the growth with IGROV1 ovarian was 54.9%; with OVCAR-3 ovarian it was 107%; in the assay on HS 578T breast it was 101%; with NCI/ADR-RES ovarian it was 87.9%.
